Measured values from PubChem BioAssay AID504339 (National Center for Advancing Translational Sciences (NCATS), 2011).
In all, about 390,000 compounds went through this assay and about 17,000 (4.4%) were called active. Another 8% or so got no clear call; they are omitted. The sample as a whole holds a higher share of actives than the screen did. Values without a mark were called inactive. Calls follow the shape of the dose curve; as a rule, active = well fitted inhibition curve with a large enough effect; inconclusive = small, poorly fitted or top-dose-only effect; inactive = no such curve, though single readings can be large or run the other way.

Target: Lysine-specific demethylase 4A (Homo sapiens) (UniProt O75164)
Assay: qHTS Assay for Inhibitors of JMJD2A-Tudor Domain; also: nearly all actives have a fitted effect of over 50% in size
Conditions: AlphaScreen JMJD2A-Tudor / H3K4me3 peptide binding; series mostly up to 114 µM; activity change, negative = inhibition: at the top concentration
Text: JMJD2A is a jumonji-domain-containing lysine demethylase that uses Fe(II) together with 2-OG to effect oxidative demethylation of histones. Methylation is one of many […] modification that affect epigenetic transcription. […] It is proposed that the functions of JmjD2A binding to the histones, is to maintain marks after they are installed and to spread the modifications by […], establishing a self-propagating cycle for rapid methylation over a large area of chromatin. […] Thus, small molecule targeting of the JMJD2A-tudor domain interaction with its target methylhistone mark is expected to enable sophisticated experiments probing the fine regulatory pathways leading to selective demethylation of a given methyllysine locus based on the methylation state of adjacent histone marks. A quantitative high throughput AlphaScreen has been developed to identify small molecule inhibitors based on a protocol published by NCGC and SGC [4].
Although AlphaScreen has significant advantages with its utility in a variety of epigenetic target assays, the primary screening data provided in this deposition should be used with caution due to the prevalence of screening artifacts. The top compound concentration tested was high (>100uM) in this assay, which increases number of actives and potential artifacts. An AlphaScreen counterscreen is highly recommended to be run against any putative actives to eliminate non-specific artifacts. Alternatively, one can use other AlphaScreen assays in PubChem to filter out promiscuous hits.
[1] Lee, J. et al. Distinct binding modes specify the recognition of methylated histone H3K4 and H4K20 by JMJD2A-tudor. Nat Struct Mol Biol. 15(1); 109-11. 2008. PMID: 18084306
[2] Yasgar, et al. Compound Management for Quantitative High-Throughput Screening. JALA. 2008 Apr;13(2):79-89. PMID: 18496600
[3] Inglese, et al. Quantitative high-throughput screening: a titration-based approach that efficiently identifies biological activities in large chemical libraries. Proc Natl Acad Sci. 1;103(31):11473-8. 2006. PMID: 16864780
[4] Quinn et al. A homogeneous method for investigation of methyl-dependent protein-protein interactions in epigenetics. Nucleic Acids Res., 38(2):e11. 2010. PMID: […]
[5] Baell,Holloway. New substructure filters for removal of pan assay interference compounds (PAINS) from screening libraries and for their exclusion in bioassays. J Med Chem. 53(7):2719-40. 2010. PMID: 20131845
NIH Molecular Libraries Probe Production Network [MLPCN]
NIH Chemical Genomics Center [NCGC]
Structural Genomics Consortium (SGC)
To each well of a 1,536w plate, 2ul of JMJD2A-Tudor (final 100nM) and 1ul biotinylated histone peptide methylated at Lys4 [b-H3(1-18)K4me3] (final 50nM) were added in 1x PBS buffer, pH 7.4, containing 0.01% Tween-20, using a nanoliter dispenser. Formation of a protein-peptide complex proceeded at room temperature for 30 min. A Kalypsys pin-tool transferred 23nl of library compound solution in DMSO to each well. Following a 30 min incubation of the protein-peptide complex with compounds at room temperature, a mixture of 40 µg/mL each streptavidin-coated donor and nickel chelate acceptor AlphaScreen beads (final 10 µg/mL) was added in a 1ul dispense for a final volume of 4ul, followed by a brief centrifugation (1000 rpm, 1 min). Plates were incubated protected from the light for 20 min at room temperature. Microplates were then read on an EnVision multilabel plate reader using the 1,536 plate HTS AlphaScreen aperture (excitation time 80 ms, measurement time 240 ms).
% is scaled to controls: 0 for no effect and ±100 for the full control effect; potency is read from the fitted curve at half-maximal effect.

Lysine-specific demethylase 4A (Homo sapiens), sequence (O75164 whole entry, looked up, the tested form may be a part): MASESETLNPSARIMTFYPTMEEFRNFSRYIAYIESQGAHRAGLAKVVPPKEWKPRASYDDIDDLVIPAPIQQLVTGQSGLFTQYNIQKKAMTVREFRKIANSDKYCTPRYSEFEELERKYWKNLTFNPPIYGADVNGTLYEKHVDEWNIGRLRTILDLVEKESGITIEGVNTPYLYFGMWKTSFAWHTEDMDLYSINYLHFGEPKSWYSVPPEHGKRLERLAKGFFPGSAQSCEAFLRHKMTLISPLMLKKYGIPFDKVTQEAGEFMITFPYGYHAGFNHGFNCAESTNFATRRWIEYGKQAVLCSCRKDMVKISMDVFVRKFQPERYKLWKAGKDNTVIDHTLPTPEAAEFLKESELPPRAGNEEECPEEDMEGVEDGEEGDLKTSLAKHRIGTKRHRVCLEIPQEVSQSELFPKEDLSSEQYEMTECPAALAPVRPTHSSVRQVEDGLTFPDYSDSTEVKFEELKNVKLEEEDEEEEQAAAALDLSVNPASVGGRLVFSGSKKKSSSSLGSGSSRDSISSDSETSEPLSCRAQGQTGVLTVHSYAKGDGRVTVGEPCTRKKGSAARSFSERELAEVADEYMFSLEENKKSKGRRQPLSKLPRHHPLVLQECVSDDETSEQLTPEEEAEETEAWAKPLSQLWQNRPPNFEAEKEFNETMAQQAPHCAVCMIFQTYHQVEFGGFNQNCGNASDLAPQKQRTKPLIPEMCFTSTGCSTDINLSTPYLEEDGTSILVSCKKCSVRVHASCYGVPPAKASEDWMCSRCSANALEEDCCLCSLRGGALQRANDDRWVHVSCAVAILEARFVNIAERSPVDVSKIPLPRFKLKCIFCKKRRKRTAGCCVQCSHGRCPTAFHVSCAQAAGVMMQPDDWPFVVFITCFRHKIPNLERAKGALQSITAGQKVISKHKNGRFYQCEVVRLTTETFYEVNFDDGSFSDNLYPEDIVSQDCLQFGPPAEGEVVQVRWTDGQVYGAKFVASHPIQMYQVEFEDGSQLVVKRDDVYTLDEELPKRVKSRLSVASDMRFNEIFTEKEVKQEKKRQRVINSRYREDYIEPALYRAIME

Question: Which “activity change, negative = inhibition” value does the source give for `COc1cccc(CNC(=O)C2CCN(S(=O)(=O)c3ccc4c(ccn4C)c3)CC2)c1` here?
Answer: -20.1%

Question: `CC(=O)c1ccc(NS(=O)(=O)c2ccc(-c3cc(C)no3)s2)cc1` was tested. Which “activity change, negative = inhibition” value did it give?
Answer: -20.1%

Question: With `C/C=C(/C)C(=O)Nc1cccc(C2=NOC3(C2)C[C@@H](C(N)=O)N(C(=O)C2(C)CC2)C3)c1` (stereo not given in full) as the compound, how does the “activity change, negative = inhibition” value read?
Answer: -9.09%

Question: How did the Potency turn out when `CCc1cc(-c2n[nH]c(=S)n2CC(C)C)cs1` was run?
Answer: 28.2 µM (active)

Question: Which “activity change, negative = inhibition” value does the source give for `Cc1cc(NC(=O)CCC(=O)N(CC(=O)NCC2CCCO2)c2ccccc2)no1` (stereo not given) here?
Answer: -10.2%

Question: How did the “activity change, negative = inhibition” value turn out when `O=C(CNS(=O)(=O)c1cccs1)N1CCN(c2ccccc2Cl)CC1` was run?
Answer: -18.4%

Question: With `Cc1ccc(OCCCC(=O)Nc2ccc(N3CCOCC3)cc2)cc1` as the compound, how does the “activity change, negative = inhibition” value read?
Answer: -9.46%

Question: How did the “activity change, negative = inhibition” value turn out when `COc1cc(OC)cc(-c2c(-c3cccs3)c3cc(-c4ccc(OC)nc4)ccc3n2C)c1` was run?
Answer: -13.6%

Question: With `NC(=O)C1(Nc2ccc([N+](=O)[O-])cc2)CCCC1` as the compound, how does the “activity change, negative = inhibition” value read?
Answer: -8.28%

Question: With `COc1ccc(-c2noc(CSc3nc(C)cc(=O)[nH]3)n2)cc1OC` as the compound, how does the “activity change, negative = inhibition” value read?
Answer: -10.4%

Question: How did the “activity change, negative = inhibition” value turn out when `COc1ccc(-n2c(SCC(N)=O)nc3c(oc4ccccc43)c2=O)cc1` was run?
Answer: -1.45%

Question: With `O=C(NNC(=O)c1ccc(-c2ccccc2)cc1)Nc1ccccc1` as the compound, how does the “activity change, negative = inhibition” value read?
Answer: -2.1%

Question: For `CCOc1cccc2sc(N3CCN(C(=O)C4CC4)CC3)nc12`, which “activity change, negative = inhibition” value is on record?
Answer: -8.44%

Question: How did the “activity change, negative = inhibition” value turn out when `COc1ccc(CNC(=O)c2cc3cccc(OC)c3oc2=O)cc1` was run?
Answer: -2.61%

Question: With `CN(C)CCOC1c2ccccc2-c2ccccc21` as the compound, how does the Potency read?
Answer: 1.41 µM (active)

Question: Which “activity change, negative = inhibition” value does the source give for `O=C(CCCOc1ccccc1)NCc1ccco1` here?
Answer: -7.14%

Question: For `CSc1nc(-c2ccccc2Cl)nc2c1Cc1c(CO)cnc(C)c1O2`, which “activity change, negative = inhibition” value is on record?
Answer: -27.5%

Question: How did the “activity change, negative = inhibition” value turn out when `O=S(=O)(c1ccccc1)c1nc(-c2ccc(Cl)cc2Cl)oc1N1CCCCC1` was run?
Answer: -30.6%

Question: How did the activity change, negative = inhibition turn out when `COC(=O)C1=C(C)NC2=C(C(=O)c3ccccc32)C1c1ccc(-c2ccc(C(=O)O)cc2)o1` (stereo not given) was run?
Answer: -17.6% [at 11.4 µM]

Question: Which “activity change, negative = inhibition” value does the source give for `Cc1ccc(N2CCN(C(=O)CCc3c(C)nc4c(c3C)c(=O)n(C)c(=O)n4C)CC2)c(C)c1` here?
Answer: -13.8%

Question: With `O=c1c(NCc2cccs2)nccn1-c1ccccc1` as the compound, how does the “activity change, negative = inhibition” value read?
Answer: -30.5%

Question: For `CCOc1ccc(-n2c(O)c(/C=N/Nc3nnc(C)c(=O)[nH]3)c3ccccc3c2=O)cc1`, which Potency is on record?
Answer: 28.2 µM (active)

Question: Which “activity change, negative = inhibition” value does the source give for `CCCCn1c(=S)[nH]c2cc(S(=O)(=O)N3CCCCC3)ccc21` here?
Answer: -17.6%

Question: For `O=C(Nc1ccccc1[N+](=O)[O-])C1C(c2ccccc2)=C1c1ccccc1`, which “activity change, negative = inhibition” value is on record?
Answer: -11.9%

Question: Which Potency does the source give for `COCCCn1c(Cc2csc(Nc3cccc(Cl)c3)n2)nnc1SCC(=O)OC1CCCCC1` here?
Answer: 44.7 µM (active)

Question: How did the “activity change, negative = inhibition” value turn out when `Cn1nnc2c(N3CCN(c4ccccc4)CC3)ncnc21` was run?
Answer: -9.42%

Question: `FC(F)(F)c1cc(Nc2nc3ccccc3c3nncn23)ccc1Cl` was tested. Which “activity change, negative = inhibition” value did it give?
Answer: -8.56%

Question: With `COc1ccc(N2CCN(c3cc(C)nc4nncn34)CC2)cc1` as the compound, how does the “activity change, negative = inhibition” value read?
Answer: -23.3%

Question: `CC1CCCCC1NC(=O)CSc1nnc(-c2ccncc2)n1CCCN(C)C` (stereo not given) was tested. Which Potency did it give?
Answer: 3.55 µM (active)

Question: For `CCCn1c(NCc2ccccc2F)nc2ccccc21`, which “activity change, negative = inhibition” value is on record?
Answer: 4.36%

Question: `COc1cc(CNCc2ccc(OC)c3ccccc23)cc(OC)c1OC` was tested. Which Potency did it give?
Answer: 25.1 µM (active)

Question: For `Cc1cccc(-n2cnc(C(=O)Nc3cccnc3)c2)n1`, which “activity change, negative = inhibition” value is on record?
Answer: 6.53%

Question: For `COCCNC(=O)CSc1c(C)cnc2c1c(=O)n(C)c(=O)n2C`, which “activity change, negative = inhibition” value is on record?
Answer: -4.22%

Question: Which “activity change, negative = inhibition” value does the source give for `O=C(Nc1ccc(F)cc1F)c1cnn(-c2ccc(F)cc2)c1-n1cccc1` here?
Answer: 10.7%

Question: For `CC1(C)SC2c3ccccc3C(=O)N2[C@@H]1C(=O)NCc1ccco1` (stereo not given in full), which “activity change, negative = inhibition” value is on record?
Answer: -15.6%

Question: `O=C(NC(=O)c1ccccc1N1CCCCC1)Nc1ccc(Br)cc1` was tested. Which “activity change, negative = inhibition” value did it give?
Answer: -15.4%

Question: For `N#C/C(=C(\O)C(F)(F)F)c1nnc2n1CCCCC2`, which “activity change, negative = inhibition” value is on record?
Answer: 1.4%

Question: `COc1ccc(C2CC(=O)Nc3c2c(=O)nc2c(C)cccn32)cc1OC` (stereo not given) was tested. Which “activity change, negative = inhibition” value did it give?
Answer: -18.9%

Question: Which “activity change, negative = inhibition” value does the source give for `Cc1ccc(C(=O)N2CCc3cc(CNC(=O)c4ccc(Br)cc4)ccc32)cc1` here?
Answer: -21%

Question: Which “activity change, negative = inhibition” value does the source give for `CC1=C(C(=O)OCC2CCCCC2)C(c2c(F)cccc2Cl)CC(=O)N1` (stereo not given) here?
Answer: 3.42%

Question: How did the “activity change, negative = inhibition” value turn out when `CCOc1ccccc1C(=O)NCc1ccc2c(c1)CCN2C(=O)c1ccc(F)cc1` was run?
Answer: -6.33%

Question: `O=[N+]([O-])c1ccccc1S(=O)(=O)Nc1cccc2cccnc12` was tested. Which Potency did it give?
Answer: 56.2 µM (active)

Question: `O=C(NCCCn1ccnc1)C(=O)NCC1OCCN1S(=O)(=O)c1cc(F)ccc1F` (stereo not given) was tested. Which Potency did it give?
Answer: 39.8 µM (active)

Question: With `COc1cccc(NC(=O)Cn2c(=O)cc(C)c3c(C)nn(-c4cccc(F)c4)c32)c1` as the compound, how does the “activity change, negative = inhibition” value read?
Answer: -6%

Question: Which Potency does the source give for `CCNC(=S)N1CCN(c2ncccn2)CC1` here?
Answer: inactive

Question: `CCOc1cc(C2C(C(=O)Nc3ccc(OC)cc3)=C(C)Nc3nc(SC)nn32)ccc1O` (stereo not given) was tested. Which “activity change, negative = inhibition” value did it give?
Answer: -9.9%

Question: `Cc1ccccc1-c1nc2cc(NC(=O)c3cccc(OCCC(C)C)c3)ccc2o1` was tested. Which “activity change, negative = inhibition” value did it give?
Answer: -6.21%

Question: Which “activity change, negative = inhibition” value does the source give for `Cc1ccc(NC(=O)Cn2c(=O)n(-c3ccccc3)c(=O)c3c4c(sc32)CCCC4)cc1` here?
Answer: -2.39%

Question: For `C#CCOCCOCCOCCNc1nc(N2CCN(C(=O)C([C@@H](C)CC)n3cc(C(N)COC(=O)C(F)(F)F)nn3)CC2)nc(N2CCN(C(=O)[C@H](CCCCN)n3cc(C(N)CC(C)C)nn3)CC2)n1` (stereo not given in full), which Potency is on record?
Answer: 56.2 µM (active)

Question: `CCO/C=C1\C(=O)N(c2ccc(OCC)cc2)C(=O)c2ccccc21` was tested. Which “activity change, negative = inhibition” value did it give?
Answer: -24.8%
